± gives the standard deviation of the averaged measurements.
Columns and labels:
Test in all cases: promoter activity interaction Z-score (Lux/OD deviation from empty-vector control); higher = stronger promoter induction by the compound
[1] = system: E. coli BW25113 acrABp lux reporter
Procedure, shortened: (§1)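 Reporter strains of E. coli BW25113 grew at 37°C in 40 µl LB Lennox in 384-well plates. Readings of OD600 and luminescence were taken every 30 min over 12 h, integrated over 0–8 h (wild type) or 1–9 h (deletion strains), and wells below 10% of the median growth value were excluded. Scores are Z-transformed residuals of growth-normalised luminescence from a fit against a control.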

[2] = system: E. coli BW25113 marRABp lux reporter
Procedure, shortened: as §1

[3] = system: E. coli BW25113 micFp lux reporter
Procedure, shortened: as §1

[4] = system: E. coli BW25113 ompFp lux reporter
Procedure, shortened: as §1

[5] = system: E. coli BW25113 robp lux reporter
Procedure, shortened: as §1

[6] = system: E. coli BW25113 soxSp lux reporter
Procedure, shortened: as §1

[7] = system: E. coli BW25113 tolCp lux reporter
Procedure, shortened: as §1

[8] = 19 µg/ml, genetic background: wild type
[9] = 19 µg/ml, genetic background: ΔmarA
[10] = 19 µg/ml, genetic background: Δrob
[11] = 19 µg/ml, genetic background: ΔsoxS
[12] = 38 µg/ml, genetic background: wild type
[13] = 38 µg/ml, genetic background: ΔmarA
[14] = 38 µg/ml, genetic background: Δrob
[15] = 38 µg/ml, genetic background: ΔsoxS
[16] = 76.1 µg/ml, genetic background: wild type
[17] = 76.1 µg/ml, genetic background: ΔmarA
[18] = 76.1 µg/ml, genetic background: Δrob
[19] = 76.1 µg/ml, genetic background: ΔsoxS
[20] = 152.1 µg/ml, genetic background: wild type
[21] = 152.1 µg/ml, genetic background: ΔmarA
[22] = 152.1 µg/ml, genetic background: Δrob
[23] = 152.1 µg/ml, genetic background: ΔsoxS

COc1cc(C=O)ccc1O [Vanillin]
promoter activity interaction Z-score [1, 8]: -0.0924 ± 0.22
promoter activity interaction Z-score [1, 9]: -1.01 ± 0.36
promoter activity interaction Z-score [1, 10]: -0.237 ± 0.036
promoter activity interaction Z-score [1, 11]: -0.38 ± 0.04
promoter activity interaction Z-score [1, 12]: -0.3 ± 0.17
promoter activity interaction Z-score [1, 13]: 0.134 ± 0.85
promoter activity interaction Z-score [1, 14]: -0.312 ± 0.14
promoter activity interaction Z-score [1, 15]: -0.79 ± 0.35
promoter activity interaction Z-score [1, 16]: -0.108 ± 0.02
promoter activity interaction Z-score [1, 17]: -0.501 ± 0.51
promoter activity interaction Z-score [1, 18]: -0.406 ± 0.017
promoter activity interaction Z-score [1, 19]: -0.409 ± 0.11
promoter activity interaction Z-score [1, 20]: 0.0819 ± 0.4
promoter activity interaction Z-score [1, 21]: -0.204 ± 0.85
promoter activity interaction Z-score [1, 22]: -0.28 ± 0.056
promoter activity interaction Z-score [1, 23]: -0.339 ± 0.24
promoter activity interaction Z-score [2, 8]: -0.156 ± 0.018
promoter activity interaction Z-score [2, 9]: -0.451 ± 0.34
promoter activity interaction Z-score [2, 10]: 0.0366 ± 0.23
promoter activity interaction Z-score [2, 11]: -0.21 ± 0.21
promoter activity interaction Z-score [2, 12]: 0.304 ± 0.065
promoter activity interaction Z-score [2, 13]: 0.0122 ± 0.2
promoter activity interaction Z-score [2, 14]: 0.119 ± 0.4
promoter activity interaction Z-score [2, 15]: -0.0492 ± 0.056
promoter activity interaction Z-score [2, 16]: 0.913 ± 0.07
promoter activity interaction Z-score [2, 17]: 0.599 ± 0.31
promoter activity interaction Z-score [2, 18]: 0.595 ± 0.066
promoter activity interaction Z-score [2, 19]: 0.224 ± 0.12
promoter activity interaction Z-score [2, 20]: 1.28 ± 0.41
promoter activity interaction Z-score [2, 21]: 1.702 ± 0.0098
promoter activity interaction Z-score [2, 22]: 1.077 ± 0.0082
promoter activity interaction Z-score [2, 23]: 0.812 ± 0.084
promoter activity interaction Z-score [3, 8]: 0.414 ± 0.3
promoter activity interaction Z-score [3, 9]: 0.0708 ± 0.21
promoter activity interaction Z-score [3, 10]: 0.348 ± 0.34
promoter activity interaction Z-score [3, 11]: 0.261 ± 0.29
promoter activity interaction Z-score [3, 12]: 0.827 ± 0.47
promoter activity interaction Z-score [3, 13]: 0.117 ± 0.12
promoter activity interaction Z-score [3, 14]: 0.608 ± 0.26
promoter activity interaction Z-score [3, 15]: 0.255 ± 0.57
promoter activity interaction Z-score [3, 16]: 1.55 ± 0.57
promoter activity interaction Z-score [3, 17]: 0.0617 ± 0.059
promoter activity interaction Z-score [3, 18]: 0.54 ± 0.19
promoter activity interaction Z-score [3, 19]: 0.822 ± 0.14
promoter activity interaction Z-score [3, 20]: 1.67 ± 0.3
promoter activity interaction Z-score [3, 21]: 0.484 ± 0.14
promoter activity interaction Z-score [3, 22]: 1.27 ± 0.44
promoter activity interaction Z-score [3, 23]: 1.36 ± 0.11
promoter activity interaction Z-score [4, 8]: -0.994 ± 0.24
promoter activity interaction Z-score [4, 9]: -1.33 ± 0.62
promoter activity interaction Z-score [4, 10]: -1.05 ± 0.28
promoter activity interaction Z-score [4, 11]: -0.69 ± 0.026
promoter activity interaction Z-score [4, 12]: -0.89 ± 0.22
promoter activity interaction Z-score [4, 13]: -1.03 ± 0.49
promoter activity interaction Z-score [4, 14]: -0.857 ± 0.061
promoter activity interaction Z-score [4, 15]: -0.75 ± 0.044
promoter activity interaction Z-score [4, 16]: -0.551 ± 0.35
promoter activity interaction Z-score [4, 17]: -1.2 ± 0.46
promoter activity interaction Z-score [4, 18]: -0.873 ± 0.084
promoter activity interaction Z-score [4, 19]: -0.372 ± 0.057
promoter activity interaction Z-score [4, 20]: -0.504 ± 0.27
promoter activity interaction Z-score [4, 21]: -0.917 ± 0.56
promoter activity interaction Z-score [4, 22]: -0.507 ± 0.057
promoter activity interaction Z-score [4, 23]: 0.0107 ± 0.52
promoter activity interaction Z-score [5, 8]: -0.0267 ± 0.12
promoter activity interaction Z-score [5, 9]: -0.748 ± 0.21
promoter activity interaction Z-score [5, 10]: -0.428 ± 0.024
promoter activity interaction Z-score [5, 11]: -0.184 ± 0.93
promoter activity interaction Z-score [5, 12]: -0.354 ± 0.066
promoter activity interaction Z-score [5, 13]: 0.11 ± 0.23
promoter activity interaction Z-score [5, 14]: -0.287 ± 0.54
promoter activity interaction Z-score [5, 15]: -0.138 ± 0.42
promoter activity interaction Z-score [5, 16]: -0.265 ± 0.18
promoter activity interaction Z-score [5, 17]: -0.307 ± 0.11
promoter activity interaction Z-score [5, 18]: -0.399 ± 0.16
promoter activity interaction Z-score [5, 19]: -0.0986 ± 0.36
promoter activity interaction Z-score [5, 20]: 0.841 ± 1.6
promoter activity interaction Z-score [5, 21]: 0.111 ± 0.07
promoter activity interaction Z-score [5, 22]: -0.463 ± 0.3
promoter activity interaction Z-score [5, 23]: 0.223 ± 0.32
promoter activity interaction Z-score [6, 8]: -0.29 ± 0.1
promoter activity interaction Z-score [6, 9]: -0.185 ± 0.056
promoter activity interaction Z-score [6, 10]: 0.0115 ± 0.23
promoter activity interaction Z-score [6, 11]: -0.409 ± 0.11
promoter activity interaction Z-score [6, 12]: -0.279 ± 0.037
promoter activity interaction Z-score [6, 13]: -0.201 ± 0.018
promoter activity interaction Z-score [6, 14]: 0.0294 ± 0.17
promoter activity interaction Z-score [6, 15]: -0.314 ± 0.082
promoter activity interaction Z-score [6, 16]: -0.117 ± 0.062
promoter activity interaction Z-score [6, 17]: -0.32 ± 0.06
promoter activity interaction Z-score [6, 18]: -0.186 ± 0.072
promoter activity interaction Z-score [6, 19]: -0.321 ± 0.11
promoter activity interaction Z-score [6, 20]: -0.196 ± 0.03
promoter activity interaction Z-score [6, 21]: -0.205 ± 0.12
promoter activity interaction Z-score [6, 22]: -0.225 ± 0.11
promoter activity interaction Z-score [6, 23]: -0.367 ± 0.18
promoter activity interaction Z-score [7, 8]: 0.0479 ± 0.73
promoter activity interaction Z-score [7, 9]: -0.119 ± 0.31
promoter activity interaction Z-score [7, 10]: 0.58 ± 0.34
promoter activity interaction Z-score [7, 11]: 0.597 ± 0.78
promoter activity interaction Z-score [7, 12]: 0.657 ± 0.53
promoter activity interaction Z-score [7, 13]: 0.25 ± 0.54
promoter activity interaction Z-score [7, 14]: 0.749 ± 0.62
promoter activity interaction Z-score [7, 15]: -0.627 ± 0.44
promoter activity interaction Z-score [7, 16]: 0.993 ± 0.047
promoter activity interaction Z-score [7, 17]: -0.352 ± 0.71
promoter activity interaction Z-score [7, 18]: -0.533 ± 0.45
promoter activity interaction Z-score [7, 19]: 0.305 ± 0.97
promoter activity interaction Z-score [7, 20]: -0.199 ± 0.18
promoter activity interaction Z-score [7, 21]: -0.469 ± 1
promoter activity interaction Z-score [7, 22]: 0.503 ± 0.78
promoter activity interaction Z-score [7, 23]: 1.07 ± 1.8

From the supplement of paper PMC12282887
